Measurements: PubChem BioAssay (NCI)
Compounds without any hit were thinned out: in the full panel of roughly 83,000, 20% have a hit.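 Assay: single dose, 48 h. Readout: percent growth (0 = no net growth; negative = cell death). Active: <10.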 Values without a mark were called inactive. Calls of active or inactive are those of the source.

system: OVCAR-8 ovarian; experiment: NCI-60 one-dose screen, 48 h (100 = growth as untreated, 0 = no growth, -100 = all killed); settings: 10 µM unless noted

Q: For `O=C1/C(=C/c2ccc(F)cc2)CN(C(=O)CCN2CCC(=NO)CC2)C/C1=C\c1ccc(F)cc1`, which growth is on record?
A: Its growth is 5.09% (active).

Q: For `CC/C=C\C[C@H](O)C/C=C1/C(=O)C=C[C@@H]1C/C=C\CCCC(N)=O`, which growth is on record?
A: Its growth is 11.6%.

Q: With `CC/C=C\C[C@H](F)C/C=C1/C(=O)C=C[C@@H]1C/C=C\CCCC(=O)OC` as the compound, how does the growth read?
A: The growth was -15.4% (active).

Q: With `Nc1nc2c(c3ncccc13)C(c1ccc(Cl)c(Cl)c1)Cc1ncccc1-2` (stereo unspecified) as the compound, how does the growth read?
A: Its growth is 34.2%.

Q: `Cn1c(=O)c2c(ncn2CC[N+](C)(C)C)n(C)c1=O` was tested. Which growth did it give?
A: Its growth is 105%.

Q: `O=C(O)c1cccc2c1-c1ccccc1C2=O` was tested. Which growth did it give?
A: Its growth is 103%.

Q: Which growth does the source give for `CCOC(=O)C(C#N)C1CCCCC1` (stereo unspecified) here?
A: The growth was 103%.

Q: For `CCCCNP1(NCCCC)=NP(NCCCC)(NCCCC)=NP(NCCCC)(NCCCC)=NP(NCCCC)(NCCCC)=N1`, which growth is on record?
A: Its growth is 16.7%.

Q: `CC(=O)C1=C(O)C=C2Oc3c(C(=O)/C=C/c4cc(C(F)(F)F)cc(C(F)(F)F)c4)c(O)c(C)c(O)c3[C@]2(C)C1=O` was tested. Which growth did it give?
A: The growth was -29.1% (active).

Q: How did the growth turn out when `COc1ccc(OCC(=O)Nc2ccc(-c3nc4ccccc4s3)cc2C)cc1` was run?
A: Its growth is 113%.

Q: For `CCCCCCCCCC(=O)Oc1ccc(/C(=C(/C)c2ccccc2)c2ccc(OCCN3CCCC3)cc2)cc1`, which growth is on record?
A: Its growth is 54.5%.

Q: Which growth does the source give for `COc1cccc(-c2nc3sccn3c2-c2ccnc(NCCCNS(=O)(=O)c3ccc(Cl)cc3)c2)c1` here?
A: Its growth is 31.1%.

Q: How did the growth turn out when `CC/C=C\C[C@H](O)C/C=C1/C(=O)C=C[C@@H]1C/C=C\CCCC(=O)NC` was run?
A: The growth was 11.1%.

Q: How did the growth turn out when `COc1cccc(/C=C\C(=O)c2ccccc2)c1` was run?
A: The growth was 81.4%.

Q: Which growth does the source give for `C=C1CC2(OC1=O)C(=O)Nc1ccccc12` (stereo unspecified) here?
A: Its growth is 89.4%.

Q: With `Cc1ccc2c(c1)C(=O)/C(=C/c1ccc(OCC(=O)c3ccccc3)cc1)O2` as the compound, how does the growth read?
A: The growth was 106%.

Q: With `CCN(C(=O)CN1CCN(c2cc3c(cc2F)c(=O)c(C(=O)O)cn3C2CC2)CC1)c1nc(-c2ccc(OC)cc2)cs1` as the compound, how does the growth read?
A: The growth was 59.6%.

Q: How did the growth turn out when `CS(CCCCN=C=S)=NC(=O)c1c(F)c(F)c(F)c(F)c1F` (stereo unspecified) was run?
A: Its growth is 91.9%.

Q: For `Cc1ccccc1CCO`, which growth is on record?
A: The growth was 100%.

Q: Which growth does the source give for `O=C(O)c1c([N+](=O)[O-])cnc2ccccc12` here?
A: Its growth is 96.2%.

Q: Which growth does the source give for `CC(=O)C1=C(O)C=C2Oc3c(C(=O)/C=C/c4cc(Cl)cc(Cl)c4)c(O)c(C)c(O)c3[C@]2(C)C1=O` here?
A: Its growth is -24.3% (active).

Q: With `COc1cc(NC(N)=NCC(C)(C)COc2ccc(C(F)(F)F)cc2)cnc1C#N` as the compound, how does the growth read?
A: Its growth is 81.8%.

Q: `CC1=CC(=O)CC(C)(C)[C@@]1(O)/C=C/[C@@H](C)O` was tested. Which growth did it give?
A: The growth was 90.1%.

Q: For `OC(c1cc(-c2ccccc2)nc2ccc(Cl)cc12)C1CCCCN1` (stereo unspecified), which growth is on record?
A: The growth was 33.1%.

Q: For `CCC(=O)OCc1cccc(OC)c1`, which growth is on record?
A: The growth was 98.2%.

Q: Which growth does the source give for `CCCCCCCCCCCCCC(=O)C(C)N` (stereo unspecified) here?
A: The growth was 89.9%.

Q: With `CC1=C(C)C(=O)OC([C@](C)(O)[C@]2(O)CC[C@@]3(O)[C@@H]4C[C@H]5O[C@]56CC=CC(=O)[C@]6(C)[C@H]4CC[C@]23COC(=O)c2ccc(C)o2)C1` (stereo partly specified) as the compound, how does the growth read?
A: The growth was -13.8% (active).

Q: `C=C1CC[C@@H]2[C@](C)(COC(C)=O)[C@H](OC(C)=O)CC[C@@]2(C)[C@@H]1CC(Nc1ccc(S(=O)(=O)Nc2ccc(Cl)nn2)cc1)C1=CCOC1=O` (stereo partly specified) was tested. Which growth did it give?
A: Its growth is 16.9%.

Q: With `CC(C)[C@H]1COC(=O)N1[C@@H]1C(=O)N([C@@H](CCC(=O)N2CCN(C3CCCC3)CC2)C(=O)N[C@@H]2CCCc3ccccc32)[C@@H]1/C=C/c1cccc(Br)c1` as the compound, how does the growth read?
A: The growth was 62.1%.

Q: With `Cc1cc(Cl)ccc1Nc1nc(C(F)(F)F)ccc1C(=O)N/N=C/c1ccc(F)cc1` as the compound, how does the growth read?
A: Its growth is 23.1%.

Q: How did the growth turn out when `Cn1c(=O)c2[nH]c(C(O)C(O)C(O)C(O)CO)nc2n(C)c1=O` (stereo unspecified) was run?
A: Its growth is 108%.

Q: `C(=N\Nc1ccccn1)/c1ccccn1` was tested. Which growth did it give?
A: The growth was 13.6%.

Q: For `COc1cccc(-c2cn3c(ccc4ccccc43)n2)c1`, which growth is on record?
A: The growth was 45.7%.

Q: Which growth does the source give for `COc1ccc2c(c1)C(=O)/C(=C/c1cccc(OCC(=O)Nc3nc4c(s3)CCCC4)c1)O2` here?
A: The growth was 10.4%.

Q: With `c1ccc(-c2nc(N3CCOCC3)c3c4c(sc3n2)CCCCC4)nc1` as the compound, how does the growth read?
A: Its growth is 81.2%.

Q: Which growth does the source give for `COc1ccc(-c2cn3c(ccc4ccccc43)n2)cc1` here?
A: Its growth is 98.8%.

Q: Which growth does the source give for `COc1cc(OC)c(/C=C/C(=O)c2c(OC)cc(OC)cc2OC)c(OC)c1` here?
A: The growth was 17.6%.

Q: How did the growth turn out when `COc1ccc(-c2cc(-c3ccc(N(C)C)cc3)nc(NC(=O)c3ccncc3)n2)cc1` was run?
A: Its growth is 97.7%.

system: OVCAR-5 ovarian; experiment: as above; settings: 10 µM unless noted

Q: Which growth does the source give for `O=C1/C(=C/c2ccc(F)cc2)CN(C(=O)CCN2CCC(=NO)CC2)C/C1=C\c1ccc(F)cc1` here?
A: The growth was -53.9% (active).

Q: With `CC/C=C\C[C@H](O)C/C=C1/C(=O)C=C[C@@H]1C/C=C\CCCC(N)=O` as the compound, how does the growth read?
A: The growth was 29.8%.

Q: `CC/C=C\C[C@H](F)C/C=C1/C(=O)C=C[C@@H]1C/C=C\CCCC(=O)OC` was tested. Which growth did it give?
A: The growth was 68.2%.

Q: With `Nc1nc2c(c3ncccc13)C(c1ccc(Cl)c(Cl)c1)Cc1ncccc1-2` (stereo unspecified) as the compound, how does the growth read?
A: The growth was 81.3%.

Q: With `Cn1c(=O)c2c(ncn2CC[N+](C)(C)C)n(C)c1=O` as the compound, how does the growth read?
A: The growth was 105%.

Q: How did the growth turn out when `O=C(O)c1cccc2c1-c1ccccc1C2=O` was run?
A: Its growth is 92.2%.

Q: `CCOC(=O)C(C#N)C1CCCCC1` (stereo unspecified) was tested. Which growth did it give?
A: The growth was 99.8%.

Q: How did the growth turn out when `CCCCNP1(NCCCC)=NP(NCCCC)(NCCCC)=NP(NCCCC)(NCCCC)=NP(NCCCC)(NCCCC)=N1` was run?
A: Its growth is 16.7%.

Q: With `CC(=O)C1=C(O)C=C2Oc3c(C(=O)/C=C/c4cc(C(F)(F)F)cc(C(F)(F)F)c4)c(O)c(C)c(O)c3[C@]2(C)C1=O` as the compound, how does the growth read?
A: Its growth is -6.52% (active).

Q: With `COc1ccc(OCC(=O)Nc2ccc(-c3nc4ccccc4s3)cc2C)cc1` as the compound, how does the growth read?
A: The growth was 78.1%.

Q: With `CCCCCCCCCC(=O)Oc1ccc(/C(=C(/C)c2ccccc2)c2ccc(OCCN3CCCC3)cc2)cc1` as the compound, how does the growth read?
A: Its growth is 54.4%.

Q: For `COc1cccc(-c2nc3sccn3c2-c2ccnc(NCCCNS(=O)(=O)c3ccc(Cl)cc3)c2)c1`, which growth is on record?
A: Its growth is 90.6%.

Q: `CC/C=C\C[C@H](O)C/C=C1/C(=O)C=C[C@@H]1C/C=C\CCCC(=O)NC` was tested. Which growth did it give?
A: The growth was 20.2%.

Q: `COc1cccc(/C=C\C(=O)c2ccccc2)c1` was tested. Which growth did it give?
A: The growth was 94.7%.

Q: How did the growth turn out when `C=C1CC2(OC1=O)C(=O)Nc1ccccc12` (stereo unspecified) was run?
A: Its growth is 66%.

Q: `Cc1ccc2c(c1)C(=O)/C(=C/c1ccc(OCC(=O)c3ccccc3)cc1)O2` was tested. Which growth did it give?
A: Its growth is 107%.

Q: `CCN(C(=O)CN1CCN(c2cc3c(cc2F)c(=O)c(C(=O)O)cn3C2CC2)CC1)c1nc(-c2ccc(OC)cc2)cs1` was tested. Which growth did it give?
A: The growth was 92%.

Q: With `CS(CCCCN=C=S)=NC(=O)c1c(F)c(F)c(F)c(F)c1F` (stereo unspecified) as the compound, how does the growth read?
A: Its growth is 109%.

Q: Which growth does the source give for `Cc1ccccc1CCO` here?
A: The growth was 95.9%.

Q: With `O=C(O)c1c([N+](=O)[O-])cnc2ccccc12` as the compound, how does the growth read?
A: The growth was 99.1%.

Q: `CC(=O)C1=C(O)C=C2Oc3c(C(=O)/C=C/c4cc(Cl)cc(Cl)c4)c(O)c(C)c(O)c3[C@]2(C)C1=O` was tested. Which growth did it give?
A: Its growth is 0.163% (active).

Q: For `COc1cc(NC(N)=NCC(C)(C)COc2ccc(C(F)(F)F)cc2)cnc1C#N`, which growth is on record?
A: Its growth is 65%.

Q: For `CC1=CC(=O)CC(C)(C)[C@@]1(O)/C=C/[C@@H](C)O`, which growth is on record?
A: The growth was 103%.

Q: `OC(c1cc(-c2ccccc2)nc2ccc(Cl)cc12)C1CCCCN1` (stereo unspecified) was tested. Which growth did it give?
A: Its growth is 58.8%.

Q: `CCC(=O)OCc1cccc(OC)c1` was tested. Which growth did it give?
A: Its growth is 118%.

Q: `CCCCCCCCCCCCCC(=O)C(C)N` (stereo unspecified) was tested. Which growth did it give?
A: Its growth is 68.7%.

Q: For `CC1=C(C)C(=O)OC([C@](C)(O)[C@]2(O)CC[C@@]3(O)[C@@H]4C[C@H]5O[C@]56CC=CC(=O)[C@]6(C)[C@H]4CC[C@]23COC(=O)c2ccc(C)o2)C1` (stereo partly specified), which growth is on record?
A: The growth was -69.8% (active).

Q: `C=C1CC[C@@H]2[C@](C)(COC(C)=O)[C@H](OC(C)=O)CC[C@@]2(C)[C@@H]1CC(Nc1ccc(S(=O)(=O)Nc2ccc(Cl)nn2)cc1)C1=CCOC1=O` (stereo partly specified) was tested. Which growth did it give?
A: The growth was 44.6%.

Q: With `CC(C)[C@H]1COC(=O)N1[C@@H]1C(=O)N([C@@H](CCC(=O)N2CCN(C3CCCC3)CC2)C(=O)N[C@@H]2CCCc3ccccc32)[C@@H]1/C=C/c1cccc(Br)c1` as the compound, how does the growth read?
A: The growth was 88.2%.

Q: `Cc1cc(Cl)ccc1Nc1nc(C(F)(F)F)ccc1C(=O)N/N=C/c1ccc(F)cc1` was tested. Which growth did it give?
A: The growth was 18.6%.

Q: `Cn1c(=O)c2[nH]c(C(O)C(O)C(O)C(O)CO)nc2n(C)c1=O` (stereo unspecified) was tested. Which growth did it give?
A: Its growth is 101%.

Q: Which growth does the source give for `C(=N\Nc1ccccn1)/c1ccccn1` here?
A: Its growth is 40.7%.

Q: How did the growth turn out when `COc1cccc(-c2cn3c(ccc4ccccc43)n2)c1` was run?
A: Its growth is 52.7%.

Q: How did the growth turn out when `COc1ccc2c(c1)C(=O)/C(=C/c1cccc(OCC(=O)Nc3nc4c(s3)CCCC4)c1)O2` was run?
A: Its growth is -13.6% (active).

Q: With `c1ccc(-c2nc(N3CCOCC3)c3c4c(sc3n2)CCCCC4)nc1` as the compound, how does the growth read?
A: Its growth is 58.3%.

Q: How did the growth turn out when `COc1ccc(-c2cn3c(ccc4ccccc43)n2)cc1` was run?
A: Its growth is 112%.

Q: How did the growth turn out when `COc1cc(OC)c(/C=C/C(=O)c2c(OC)cc(OC)cc2OC)c(OC)c1` was run?
A: The growth was 29.1%.

Q: With `COc1ccc(-c2cc(-c3ccc(N(C)C)cc3)nc(NC(=O)c3ccncc3)n2)cc1` as the compound, how does the growth read?
A: The growth was 109%.
